Screening results as filed in PubChem BioAssay.
S2 tox: reduces viability in counter-screen for ATXN expression inhibitors | S2 cells (HEK-293 line with an ATXN2-luciferase reporter) viability, CellTiter-Fluor protease fluorescence, 24 h | Potency, µM (titrated, usually from 56.7 µM), hits mostly cytotoxic | 0.49% of 400,000 active; further: nearly all actives have a fitted effect of over 40% in size
Nrf2 block: blocks Nrf2 signaling; Potency, µM (doses to about 46 µM), without a hit: top-dose activity change, negative = inhibition, hits mostly inhibitors; A549 ARE-Fluc reporter, luciferase luminescence, 18-24 h; 2.1% of 360,000 active; further: on the % scale 0 is the no-effect control and ±100 the full control effect; nearly all actives have a fitted effect of over 60% in size
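Nrf2 function is reported as luminescence of an ARE-controlled luciferase in A549 cells. Compounds were tested at several concentrations, and a CellTiter-Fluor read on the same wells flagged cytotoxicity.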
ATXN2 expr inh: ATXN2 expression inhibition | HEK-293 ATXN2-luciferase reporter, luminescence, 24 h | AID 1745845 | 0.72% of 360,000 active | Potency, µM (top dose mostly 57 µM), for the others: at the top dose activity change, negative = inhibition, actives largely listed as inhibitors; further: on the % scale 0 is the no-effect control and ±100 the full control effect; nearly all actives have a fitted effect of over 55% in size
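qHTS (up to 57 uM final) was run with 24 h compound exposure of reporter cells at 37 °C. Each well was multiplexed: SteadyGlo luminescence measured ATXN2-luciferase expression after a fluorogenic Gly-Phe-AFC viability readout (25 uM final).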
Nrf2 ARE act: activates Nrf2 signaling; AREc32 ARE-luciferase reporter (MCF7-derived line), luminescence, 24 h; Potency, µM (doses to about 46.1 µM), for the others: top-dose activation, usual class: activators; 0.31% of 410,000 active; AID 624171; further: % of control where 0% means no effect; nearly all actives have a fitted effect of over 65% in size
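Cells of the AREc32 ARE-luciferase line are plated in OPTI-MEM containing 5% FBS and left overnight at 37 deg C. Compounds are pinned in, incubation continues 24 hr, and firefly luciferase signal is then measured.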
A549 tox: counter-screen for Nrf2 inhibitors: cytotoxicity in A549 cells | A549 ARE-Fluc cells, CellTiter-Fluor viability, 18-24 h | Potency, µM (highest dose often 46 µM), for the others: top-dose activity change, negative = cytotoxicity, most hits filed as inhibitors | 0.16% of 390,000 active | AID 504648; further: on the % scale 0 is the no-effect control and ±100 the full control effect
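A549 ARE_Fluc cells in 5% FBS OPTI-MEM were exposed to compounds in concentration-response for 18-24 h at 37 deg C. Viability was read by CellTiter-Fluor fluorescence (Ex 405/Em 525) after 30 min, before the luciferase read.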
Numbers without * were called inactive; i = inactive; ? = inconclusive; . = not tested or not shown; ! = not confirmed by another sample; [ ] = dose if it differs, or a comment. The list is not random: actives were taken first. Their share in the collection is about 2.9%. The call rests on the fitted dose curve; in most records, active means well fitted curve in the direction sought with a large enough effect; inconclusive means small, poorly fitted or top-dose-only effect, or another doubt; inactive means no such curve, though single readings can be large; an effect the other way counts as inactive or inconclusive. Potency means the concentration at half of the fitted maximal effect.

SMILES | S2 tox | Nrf2 block | ATXN2 expr inh | Nrf2 ARE act | A549 tox
Cc1oc2ncn(CC(C)C)c(=O)c2c1C(=O)Nc1ccc(Cl)cn1 | i | ? | 2% | 4% | 4%
COC1CCC(N(C(=O)C2CCC(C)CC2)c2cc(C3=CCCCC3)sc2C(=O)O)CC1 (configuration not stated) | . | . | -1% | . | .
O=C(c1cc(-c2ccc(Cl)cc2)on1)N(Cc1cccc(F)c1)Cc1ccco1 | i | -13% | -4% | 5% | -2%
CCCCCCc1nc2ccccc2c(=O)n1NC(=O)c1c(O)c2c(n(CC(C)C)c1=O)CCCC2 | i | 21µM* | ? | 0% | ?
CC(C)N(Cc1ccccc1)C(=O)c1nc(-c2ccc(Cl)cc2)n2c1CCCCC2 | ? | 21µM* | ? | 1% | -13%
CCN1CCN(C(=O)c2cc(COc3ccc4ncccc4c3)on2)CC1 | i | 21µM* | -24% | 0% | -12%
Fc1ccc(CSc2ccc3nnc(-c4cccnc4)n3n2)cc1 | i | 9.2µM* | 33% | 0% | -1%
C/C(=N\NC(=O)c1ccccc1-n1cccc1)c1ccccn1 | 2.8µM* | . | . | 0% | .
COCCCNC(=O)/C=C1\Sc2ccccc2N(Cc2ccccc2F)C1=O | i | 3% | 15% | 11µM* | 5%
CSc1ncccc1C(=O)NCC1Cc2cc(-c3cnccn3)ccc2O1 (configuration not stated) | i | . | . | . | .
NS(=O)(=O)c1cccc2c1C(=O)c1cccc(O)c1C2=O | . | . | 3.1µM* | . | .
CCCCCn1c(=O)[nH]c2cc(C(=O)N3CCN(c4cccc(C(F)(F)F)c4)CC3)ccc2c1=O | i | -21%[9.27 µM] | 2% | -1% | 2%
Cc1ccc(S(=O)(=O)Nc2cccc(-c3ccc(N4CCC(C)CC4)nn3)c2)s1 | ? | . | 9% | 5% | -20%
CN1CCN(C(=O)CCN2C(=O)/C(=C/c3ccccc3Cl)SC2=S)CC1 | ? | ? | 43% | ? | 21µM*
CC(C)C[C@H]1CN([C@@H](Cc2ccccc2)CN2CCC[C@@H]2CN2C(=O)C(=O)NC[C@@H]2Cc2ccccc2)C(=O)C(=O)N1CCc1ccccc1 | 25µM* | . | ? | -2% | .
COc1ccc(-c2[nH]nc3nc(N4CCN(C(=O)c5ccoc5)CC4)cc(C(F)(F)F)c23)cc1 | 20µM* | . | 20µM* | -1% | .
Cc1ccccc1NC(=O)c1c2c(nc3ccccc13)C(=O)N(C1CCCCC1)C2 | . | 27% | . | 6% | -3%
COc1ccc(NC(=O)Nc2nnc(-c3ccco3)s2)cc1 | i | ? | 37% | 13µM* | -5%
Cc1cccc(-c2noc(-c3cccnc3NCc3ccc(Cl)cc3)n2)c1 | i | ? | 25% | 7% | -14%
CCN(Cc1nc2cc(Cl)ccc2c(=O)[nH]1)C(=O)COc1ccccc1Cc1ccccc1 | i | ? | -2% | 0% | 0%
CC(C)c1nc(CN(C)C(=O)N[C@H](C(=O)N[C@@H](Cc2ccccc2)C[C@H](O)[C@H](Cc2ccccc2)NC(=O)OCc2cncs2)C(C)C)cs1 | ? | . | 27µM*! | . | .
CN(C(=O)c1sc2nc(N3CCOCC3)c3c(c2c1N)CCCC3)c1ccccc1 | i | 16µM* | . | 1% | 1%
O=C(OCC#CCSc1nnc(-c2cccc3ccccc23)o1)c1sc(Cl)c(Cl)c1Cl | . | 26% | . | . | 0%
Cc1cccc(C#CC2=CC(=O)CC(C)(C)C2)c1 | ? | . | 17% | ? | .
COc1ccc(NC(=S)/N=C(\N)Nc2nc(C)c3ccc(C)cc3n2)cc1 | 16µM* | -17% | ? | -2% | -9%
SMILES | S2 tox | Nrf2 block | ATXN2 expr inh | Nrf2 ARE act | A549 tox
COc1ccc(-c2noc(CCCC(=O)NC3CCCCC3)n2)cc1 | i | 21µM* | -37% | -1% | -20%
COc1ccc(N/C=C/C(=O)c2ccccc2)cc1 | ? | ? | . | 0% | -6%
COc1ccc(NS(=O)(=O)c2ccc(NC(C)=O)cc2)c(OC)c1 | i | 8% | -23% | 0% | 5%
O=S(=O)(c1ccccc1)N1CCN(c2nccc(-c3cccs3)n2)CC1 | . | -10% | . | . | 4%
CC(=O)N1c2ccc(S(=O)(=O)Nc3ccc(C)c(Cl)c3)cc2CC1C (configuration not stated) | i | ? | -19% | 6% | 9%
COc1ccc(-c2ccoc2)cc1C1C2C=CCC(C)C2C(=O)N1Cc1ccccc1 (configuration not stated) | . | ? | . | . | -15%
CCOc1ccc(-c2nnc(N3CCCCC3)c3ccccc23)cc1 | 28µM* | 26µM* | ? | -1% | -28%
CN(c1ccccc1)S(=O)(=O)c1cccc(C(=O)Nc2ccc(N3CCOCC3)cc2)c1 | i | 15µM* | -26% | 4% | -3%
Cc1cc(=O)c2ccc(C(F)(F)F)cc2[nH]1 | i | -14% | 21% | 0% | -8%
O=C(Nc1nc2ccccc2n1CCN1CCOCC1)c1ccc(Cn2cc([N+](=O)[O-])cn2)o1 | i | -5% | -9% | 6% | 10%
COc1ccc(NC(=O)CC2C(=O)N(c3cccc(OC)c3)C(=O)N2CCc2cccs2)cc1 (configuration not stated) | ? | 7% | -4% | 4% | -4%
O=C(c1ccccc1O)N(Cc1ccco1)Cc1cccs1 | . | ? | . | . | 4%
CCCc1nc(C)c2c(=O)[nH]c(-c3cc(S(=O)(=O)N4CCN(CC)CC4)ccc3OCC)nn12 | i | 3% | 19µM*! | 0% | -3%
CCCCCCn1c2c(c(=N)c3c1CCC3)CCC2 | i | 15µM* | 8.9µM* | 4% | -6%
O=C(Nc1ccc(Cl)c([N+](=O)[O-])c1)c1ccc(NCCCN2CCOCC2)c([N+](=O)[O-])c1 | ? | -19% | 32µM* | -1% | 0%
CC(C)c1ccc(/C=N/NC(=O)c2ccccn2)cc1 | i | ? | 13µM* | -3% | 0%
N#Cc1c(N2CCCC(O)C2)nc(N)c2c(N)nc3c(c12)CC(=O)N3C12CC3CC(CC(C3)C1)C2 (configuration not stated) | ? | ? | ? | 6% | ?
COc1ccc(/C=C/C(=O)O)cc1S(=O)(=O)NCc1ccco1 | i | -12% | 4% | 0% | 1%
N#Cc1ccc(NC(=O)COC(=O)C2Cc3ccccc3CN2C(=O)c2ccccc2)cc1 (configuration not stated) | i | 7.3µM* | -27% | -1% | ?
